# Measured values: PubChem BioAssay (Tox21)
# Where “and” joins values, the source holds several entries; their conditions need not be identical. Equal entries are not always repeated. Records with an inconclusive call do not appear. Entries that show only a call come without a potency. A structure can be active in one record and inactive in another. Calls of active or inactive are those of the source. Unless noted, the call rests on the fitted dose curve; in most records, active means well fitted curve in the direction sought with a large enough effect in the repeat runs; inconclusive means weak or mixed curves; inactive means no such curve, though single readings can be large; an effect the other way counts as inactive or inconclusive.
# Columns and labels:
# [1] = target: Thyrotropin receptor (Homo sapiens) (UniProt P16473); experiment: qHTS assay to identify small molecule agonists of the thyroid stimulating hormone receptor (TSHR) signaling pathway (AID 1224843; calls by dose curve; further: nearly all actives have a fitted effect of over 45% in size)
# Summary of the method: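 A cell-based cAMP HTRF format was run in TSHR-transfected HEK293 cells, 800 per well. Treatment: 30 min, room temperature. Detection: 1 h with labelled cAMP and anti-cAMP cryptate. Concentration-response over 15 points, three replicates.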
# [2] = qHTS assay to identify small molecule agonists of the hypoxia (HIF-1) signaling pathway - cell viability counter screen (AID 1224844; calls by dose curve; further: nearly all actives have a fitted effect of over 50% in size)
# Summary of the method: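 In this counter screen, HRE-bla ME-180 cell viability after 17 hrs of compound exposure at 37C was read by CellTiter-Glo luminescence, multiplexed with the beta-lactamase reporter measurement.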
# [3] = qHTS assay to identify small molecule agonists of the hypoxia (HIF-1) signaling pathway (AID 1224846; active means well fitted activation curve with a large enough effect in the signal ratio in the repeat runs, not every such curve was filed as active; the % refers to the signal ratio)
# Summary of the method: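 ME-180 HRE-bla reporter cells; compounds in DMSO, 17 h at 37C; read-out beta-lactamase via CCF4-AM FRET.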
# [4] = qHTS assay to identify small molecule agonists of H2AX - cell viability counter screen (AID 1224847; calls by dose curve; further: nearly all actives have a fitted effect of over 30% in size; further: potency means the concentration at half of the fitted maximal effect)
# Summary of the method: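 CHO-K1 cells plated overnight at 37C, then exposed 3 h at 37C to compounds at 15 concentrations (0.76% DMSO final). Viability by CellTiter-Glo luminescence after 30 min at room temperature.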
# [5] = qHTS assay to identify small molecule antagonists of the estrogen related receptor (ERR) signaling pathway from Tox21 library (AID 1224848); further: nearly all actives have a fitted effect of over 50% in size; further: potency means the concentration at half of the fitted maximal effect
# Summary of the method: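 ERR cell line, 2,000 cells/well. 6 h settle, then compound (DMSO) added; 18 h at 37 C; ONE-Glo luminescence after 30 min RT.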
# [6] = qHTS assay to identify small molecule agonists of the estrogen related receptor (ERR) signaling pathway from Tox21 library (AID 1224849; calls by dose curve; further: nearly all actives have a fitted effect of over 15% in size); details: ERR reporter cell line, ONE-Glo luciferase, 18 h
# Summary of the method: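 Luciferase activity in ERR pathway reporter cells served as the agonist readout; exposure lasted 18 h at 37 C, with ONE-Glo detection after 30 min at room temperature.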
# [7] = qHTS RealTime-Glo MT Cell Viability Assay in HepG2 cells - 24 hour (AID 1224867); further: nearly all actives have a fitted effect of over 50% in size; further: potency means the concentration at half of the fitted maximal effect
# Summary of the method: (§1)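 Cell number in HepG2 cultures estimated from NanoLuc luminescence generated by metabolic reduction of a prosubstrate by living cells. The homogeneous, nonlytic format allowed repeated reads at 0, 8, 16, 24, 32 and 40 h of compound exposure.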
# [8] = qHTS RealTime-Glo MT Cell Viability Assay in HEK293 cells - 32 hour (AID 1224868); further: nearly all actives have a fitted effect of over 50% in size; further: potency means the concentration at half of the fitted maximal effect
# Summary of the method: (§2)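 Homogeneous bioluminescent viability format in HEK293 cells (600 cells/well). Following 5 h at 37 C/5% CO2, 23 nL compound was pintooled; the signal was measured repeatedly during 40 h incubation.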
# [9] = A CellTox Green Cytotoxicity Assay to monitor cytotoxicity in HEK293 cells - 0 hour (AID 1224869); further: nearly all actives have a fitted effect of over 50% in size
# Summary of the method: (§3)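 Real-time, in one plate: 600 HEK293 cells/well with dead-cell DNA dye, pinned compound after 5 h, 37 C incubation over 40 h; viable cells give no appreciable fluorescence.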
# [10] = qHTS RealTime-Glo MT Cell Viability Assay in HepG2 cells - 40 hour (AID 1224870); further: nearly all actives have a fitted effect of over 50% in size
# Summary of the method: (§4)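 Real-time viability: cells seeded at 600 per well together with NanoLuc and cell-permeant prosubstrate, compounds added after 5 h incubation. Luminescence tracked at 0, 8, 16, 24, 32 and 40 h of exposure.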
# [11] = A CellTox Green Cytotoxicity Assay to monitor cytotoxicity in HEK293 cells - 40 hour (AID 1224871); further: nearly all actives have a fitted effect of over 45% in size; further: potency means the concentration at half of the fitted maximal effect
# Summary of the method: as §3
# [12] = qHTS RealTime-Glo MT Cell Viability Assay in HEK293 cells - 16 hour (AID 1224872)
# Summary of the method: as §2
# [13] = qHTS RealTime-Glo MT Cell Viability Assay in HepG2 cells - 8 hour (AID 1224873); further: nearly all actives have a fitted effect of over 55% in size; further: potency means the concentration at half of the fitted maximal effect
# Summary of the method: as §4
# [14] = qHTS RealTime-Glo MT Cell Viability Assay in HEK293 cells - 40 hour (AID 1224874); details: RealTime-Glo luminescence; max response: stronger effect = lower value; further: nearly all actives have a fitted effect of over 50% in size; further: potency means the concentration at half of the fitted maximal effect
# Summary of the method: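 Kinetic, non-lysing viability readout. Seed HEK293 (600/well) with reagent, incubate 5 h at 37 C/5% CO2, pin 23 nL compound in DMSO, incubate at 37 C, read luminescence at 0, 8, 16, 24, 32, 40 h.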
# [15] = A CellTox Green Cytotoxicity Assay to monitor cytotoxicity in HEK293 cells - 24 hour (AID 1224875); further: nearly all actives have a fitted effect of over 45% in size; further: potency means the concentration at half of the fitted maximal effect
# Summary of the method: as §3
# [16] = A CellTox Green Cytotoxicity Assay to monitor cytotoxicity in HepG2 cells - 16 hour (AID 1224876); further: nearly all actives have a fitted effect of over 45% in size; further: potency means the concentration at half of the fitted maximal effect
# Summary of the method: (§5)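 Cytotoxicity was tracked as dead-cell DNA fluorescence in HepG2 cells treated with test compounds at 37 C; each time-point value comes from one kinetic series spanning 0, 8, 16, 24, 32 and 40 h.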
# [17] = qHTS RealTime-Glo MT Cell Viability Assay in HepG2 cells - 32 hour (AID 1224877); further: nearly all actives have a fitted effect of over 55% in size; further: potency means the concentration at half of the fitted maximal effect
# Summary of the method: as §1
# [18] = A CellTox Green Cytotoxicity Assay to monitor cytotoxicity in HepG2 cells - 24 hour (AID 1224878); further: nearly all actives have a fitted effect of over 45% in size; further: potency means the concentration at half of the fitted maximal effect
# Summary of the method: as §5
# [19] = A CellTox Green Cytotoxicity Assay to monitor cytotoxicity in HepG2 cells - 40 hour (AID 1224879); further: nearly all actives have a fitted effect of over 40% in size; further: potency means the concentration at half of the fitted maximal effect
# Summary of the method: as §5
# [20] = qHTS assay to identify small molecule agonists of H2AX (AID 1224845; active means well fitted activation curve with a large enough effect in the signal ratio in the repeat runs, not every such curve was filed as active; the % refers to the signal ratio)
# Summary of the method: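 Phospho-H2AX Ser139 measured by HTRF (ex 320 nm; em 665 and 620 nm) after 24 hr antibody incubation. Compounds, 15 concentrations, 0.76% DMSO, were applied to CHO-K1 cells for 3hr at 37C before lysis.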
# [21] = at 92.4 µM (top of the series) unless noted
# Thyrotropin receptor (Homo sapiens), sequence (P16473 whole entry, looked up): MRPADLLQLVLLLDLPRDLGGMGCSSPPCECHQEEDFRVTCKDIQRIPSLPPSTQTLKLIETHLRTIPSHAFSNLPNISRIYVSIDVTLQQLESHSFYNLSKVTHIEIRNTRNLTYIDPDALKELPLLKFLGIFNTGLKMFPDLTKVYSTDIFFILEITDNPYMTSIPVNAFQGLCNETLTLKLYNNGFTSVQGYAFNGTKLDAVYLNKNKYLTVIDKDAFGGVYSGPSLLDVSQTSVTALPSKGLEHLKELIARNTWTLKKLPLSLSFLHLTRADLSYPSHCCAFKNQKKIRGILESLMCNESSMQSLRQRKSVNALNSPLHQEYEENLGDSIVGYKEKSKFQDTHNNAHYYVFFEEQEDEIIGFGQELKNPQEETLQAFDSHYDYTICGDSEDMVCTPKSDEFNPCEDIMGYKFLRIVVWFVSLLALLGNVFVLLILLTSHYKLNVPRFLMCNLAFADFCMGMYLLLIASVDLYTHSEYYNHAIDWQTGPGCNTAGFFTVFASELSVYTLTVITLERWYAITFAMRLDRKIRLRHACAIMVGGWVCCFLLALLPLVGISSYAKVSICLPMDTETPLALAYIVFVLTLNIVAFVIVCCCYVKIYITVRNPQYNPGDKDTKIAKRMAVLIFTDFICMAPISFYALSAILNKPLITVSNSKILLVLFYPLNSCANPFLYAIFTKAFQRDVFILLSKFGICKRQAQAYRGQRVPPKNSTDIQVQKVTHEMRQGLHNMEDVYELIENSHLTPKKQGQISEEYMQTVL
smiles,measurement,setting,value
CCC(C)COC(C)=O (stereo unspecified),Potency,[1],inactive
same,Potency,[2],inactive
same,outcome,[3],inactive
same,Potency,[4],inactive
same,Potency,[5],inactive
same,"activity change, positive = activation",[6]; [21],1.45% (inactive)
same,Potency,[7],inactive
same,Potency,[8],inactive
same,Potency,[9],inactive
same,Potency,[10],inactive
same,Potency,[11],inactive
same,Potency,[12],inactive
same,Potency,[13],inactive
same,max response,[14],12% (inactive)
same,Potency,[15],inactive
same,Potency,[16],inactive
same,Potency,[17],inactive
same,Potency,[18],inactive
same,Potency,[19],inactive
Cc1[nH]cnc1CN1CCc2c(c3ccccc3n2C)C1=O,Potency,[1],inactive
same,Potency,[2],inactive
same,outcome,[3],inactive
same,Potency,[4],inactive
same,Potency,[5],inactive
same,"activity change, positive = activation",[6]; [21],-18.3% [at 42.5 µM] (inactive)
same,Potency,[7],inactive
same,Potency,[8],inactive
same,Potency,[10],inactive
same,Potency,[12],inactive
same,Potency,[13],inactive
same,max response,[14],-24.4% (inactive)
same,Potency,[15],inactive
same,Potency,[16],inactive
same,Potency,[17],inactive
same,Potency,[18],inactive
same,Potency,[19],inactive
N#[N+]c1ccc2c(S(=O)(=O)[O-])cccc2c1O,Potency,[1],inactive
same,Potency,[2],inactive
same,outcome,[3],inactive
same,Potency,[4],inactive
same,Potency,[5],inactive
same,"activity change, positive = activation",[6]; [21],-0.985% (inactive)
same,Potency,[7],inactive
same,Potency,[8],inactive
same,Potency,[9],inactive
same,Potency,[10],inactive
same,Potency,[11],inactive
same,Potency,[12],inactive
same,Potency,[13],inactive
same,max response,[14],-19.6% (inactive)
same,Potency,[15],inactive
same,Potency,[16],inactive
same,Potency,[17],inactive
same,Potency,[18],inactive
same,Potency,[19],inactive
O=C(O)CCC(=O)C(=O)O,Potency,[1],inactive
same,Potency,[2],inactive
same,Potency,[20],inactive
same,Potency,[4],inactive
same,Potency,[7],inactive
same,Potency,[8],inactive
same,Potency,[10],inactive
same,Potency,[11],inactive
same,Potency,[13],inactive
same,max response,[14],0.138% (inactive)
same,Potency,[15],inactive
same,Potency,[16],inactive
same,Potency,[17],inactive
same,Potency,[18],inactive
same,Potency,[19],inactive
CC(CN(C)C)C(C)(O)Cc1ccc(Cl)cc1 (stereo unspecified),Potency,[1],inactive
same,Potency,[2],inactive
same,outcome,[3],inactive
same,Potency,[4],inactive
same,Potency,[5],inactive
same,"activity change, positive = activation",[6]; [21],9.4% [at 42.5 µM] (inactive)
same,Potency,[7],inactive
same,Potency,[8],inactive
same,Potency,[10],inactive
same,Potency,[11],inactive
same,Potency,[12],inactive
same,Potency,[13],inactive
same,max response,[14],-0.684% (inactive)
same,Potency,[15],inactive
same,Potency,[17],inactive
same,Potency,[18],inactive
same,Potency,[19],inactive
C[C@]12CC[C@@H]3c4ccc(O)cc4CC[C@H]3[C@@H]1CC[C@@H]2OC(=O)CCC1CCCC1,Potency,[1],inactive
same,Potency,[2],inactive
same,outcome,[3],inactive
same,Potency,[4],56.6 µM (active)
same,Potency,[5],54.5 µM (active)
same,"activity change, positive = activation",[6]; at 42.5 µM (top of the series),-30% (inactive)
same,"activity change, positive = activation",[6]; at 92.4 µM (top of the series),-67.7% (inactive)
same,Potency,[7],49 µM (active) and inactive
same,Potency,[8],43.6 µM (active)
same,Potency,[9],inactive
same,Potency,[10],inactive
same,Potency,[11],54.9 µM (active)
same,Potency,[13],49 µM (active) and inactive
same,Potency,[14],43.6 µM (active)
same,Potency,[15],54.9 µM (active)
same,Potency,[16],49 µM (active) and 19 µM (active)
same,Potency,[17],54.9 µM (active) and inactive
same,Potency,[18],49 µM (active) and 23.9 µM (active)
same,Potency,[19],54.9 µM (active) and 26.8 µM (active)
C(=C\c1ccccc1)/c1ccccc1,Potency,[1],inactive
same,Potency,[2],inactive
same,outcome,[3],inactive
same,Potency,[4],inactive
same,Potency,[5],inactive
same,Potency,[7],inactive
same,Potency,[8],inactive
same,Potency,[9],inactive
same,Potency,[10],inactive
same,Potency,[12],inactive
same,Potency,[13],inactive
same,max response,[14],7.61% (inactive)
same,Potency,[16],inactive
same,Potency,[17],inactive
same,Potency,[18],inactive
same,Potency,[19],inactive
OC[C@H]1O[C@@H](n2cnc3c(=S)nc[nH]c32)[C@H](O)[C@@H]1O,Potency,[1],inactive
same,Potency,[2],inactive
same,outcome,[3],inactive
same,Potency,[4],3.1 µM (active)
same,Potency,[5],11.9 µM (active)
same,"activity change, positive = activation",[6]; [21],-47.1% [at 42.5 µM] (inactive)
same,Potency,[7],inactive
same,Potency,[8],21.3 µM (active)
same,Potency,[9],inactive
same,Potency,[10],inactive
same,Potency,[11],inactive
same,Potency,[12],inactive
same,Potency,[13],inactive
same,Potency,[14],21.3 µM (active)
same,Potency,[15],inactive
same,Potency,[16],inactive
same,Potency,[17],inactive
same,Potency,[18],inactive
same,Potency,[19],inactive
